# NS1 inh: inhibitors of influenza NS1 protein function | Potency, µM (series often up to 46.1 µM), without a hit: at the highest dose activity, positive = more growth | 270,000 tested, 0.4% active; calls by dose curve; also: actives are rising curves; nearly all actives have a fitted effect of over 50% in size
#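 Recovery from NS1-induced slow growth read by OD600 in budding yeast switched to galactose assay medium (pH 6.0, -URA) at 1:100 dilution. Compound 23 nl per well; the matching strain lacking NS1 serves as control.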
# Pf growth 48h: inhibits P. falciparum growth in the first generation, 48 h. AID 504832. Potency, µM (top dose mostly 28.7 µM), without a hit: top-dose activity change, negative = inhibition, usual class: inhibitors. P. falciparum luciferase growth in erythrocytes, 48 h. 310,000 tested, 5.9% active; also: % is scaled to controls: 0 for no effect and ±100 for the full control effect
#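 Compounds are pin-transferred into medium, infected erythrocytes (2% hematocrit, 0.1% parasitemia final) are added, and plates sit one parasite generation at 37 C in 5% CO2. Detection reagent is then added and luminescence measured.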
# SARS PLpro yeast: SARS-CoV PLP inhibition in yeast; Potency, µM (top dose mostly 32.9 µM), without a hit: at the top dose activity, positive = growth rescue, usual class: activators; S. cerevisiae expressing SARS-CoV PLpro, growth rescue; AID 485353; 330,000 tested, 0.19% active; calls by dose curve; also: 0% is about no effect; nearly all actives have a fitted effect of over 55% in size
# Pf growth 96h: P. falciparum growth inhibition at 96 hours; AID 504834; 320,000 tested, 6.9% active; P. falciparum luciferase reporter growth, 96 h; Potency, µM (titrated, usually from 28.7 µM), without a hit: at the highest dose activity change, negative = inhibition, most hits filed as inhibitors; also: % is scaled to controls: 0 for no effect and ±100 for the full control effect
#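 Delayed-death screen, second-generation endpoint: infected erythrocytes, 2% hematocrit, 0.05% parasitemia final; 96 hours at 37 C, 5% CO2; luciferase detection reagent; luminescence decrease equals reduced growth.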
# An asterisk follows results filed as active; ? = inconclusive; / = no result shown; [ ] = dose if it differs, or a comment. Most compounds without a hit are left out; they make up all but 10% or so of the library. Unless noted, calls follow the shape of the dose curve; as a rule, active = well fitted inhibition curve with a large enough effect; inconclusive = small, poorly fitted or top-dose-only effect, or another doubt; inactive = no such curve, though single readings can be large or run the other way. Potency is read from the fitted curve at half-maximal effect.
SMILES,NS1 inh,Pf growth 48h,SARS PLpro yeast,Pf growth 96h
COc1cccc(CNC(=O)CCS(=O)(=O)c2cc3c(cc2C)NC(=O)CO3)c1,-12%,0%,9%,52%
O=C(Nn1cc(C(=O)Nc2ccccc2F)c2ccccc2c1=O)c1cnccn1,/,4.1µM*,7%,?
CCN(C[C@H]1N[C@@](C)(C(=O)OC)[C@H]2C(=O)N(C)C(=O)[C@@H]12)C(=O)c1ccc(C(C)(C)C)cc1,/,/,4%,/
O=C(NC1CCOC1)c1ccc(OC2CCN(CCc3ccccc3)CC2)cc1 (stereo not drawn),-6%,-6%,1%,2.3µM*
O=C(N/N=C/C(Cl)=C\c1ccccc1)c1cccs1,-40%,?,-2%,3.7µM*
COc1ccc(S(=O)(=O)N2CCCc3ccccc32)cc1OC,-80%,12µM*,1%,57%
O=C(CCS(=O)(=O)c1cccc2nsnc12)NCc1ccccc1Cl,-1%,7%,-1%,9.3µM*
CC(C)OC(=O)/C(=C/c1ccc(Br)cc1)NC(=O)c1ccco1,-7%,10%,-6%,13µM*
CSc1nc2nc(C)c(CCC(=O)OCC(=O)Nc3ccc(F)cc3)c(C)n2n1,/,-4%,5%,6%
CCOC(=O)N1CCN(C(=O)CS(=O)(=O)c2cn(Cc3ccccc3C)c3ccccc23)CC1,-1%,10%,5%,/
Oc1ccccc1C1=NN(c2ccccc2)C(c2ccc(F)cc2)C1 (stereo not drawn),7%,?,-4%,10µM*
O=C(Nc1ccc(F)cc1)Nc1nnc(Cc2ccccc2F)s1,10%,?,-1%,10µM*
O=C(N/N=C/C(Cl)=C/c1ccccc1)c1ccccn1,-9%,-45%,-4%,?
NC(CCl)=N[C@H]1CN2CCC1CC2,-4%,/,/,/
O=C(c1ccccn1)c1cc2ccccc2n1S(=O)(=O)c1ccccc1,12%,-5%,-19%,-2%
CCOc1cc2c3c(c1)C(C)CC(C)(C)N3C(=O)C2=O (stereo not drawn),0%,?,-7%,0.83µM*
Cc1[nH]c(C)c(S(=O)(=O)Nc2ccc(OC(F)(F)F)cc2)c1C(=O)N1CCCCC1,3%,7%,-3%,4%
COc1ccccc1CCNC(=O)C(=O)NCC1CCCN1S(=O)(=O)c1ccccc1 (stereo not drawn),/,?,1%,15µM*
Cn1c(N)c(S(=O)(=O)NCc2ccc(F)cc2)c(=O)n(C)c1=O,5%,10%,-5%,-29%
CC(C)(C)c1ccc(-c2n[nH]c(=S)n2-c2ccccc2)cc1,16%,310%,-4%,2.9µM*
CCOc1ccc(CC(=O)Nc2c(C(N)=O)oc3ccc(Br)cc23)cc1OCC,-39%,/,7%,12µM*
COc1ccc(NS(=O)(=O)c2nnc(NC(=O)c3ccccc3F)s2)cc1,-8%,58%,-1%,?
COc1ccc(Cc2nnc(NC(=O)CS(=O)(=O)c3ccc(C)cc3)s2)cc1OC,-6%,-27%,2%,-18%
CCCCCN(C(=O)CCC(=O)OCC(=O)Nc1cccc(CC)c1)c1c(N)n(CCCC)c(=O)[nH]c1=O,/,-22%,2%,24%
CCOC(=O)C1=C(C)N=c2s/c(=C\c3ccc(OCC(=O)O)cc3)c(=O)n2C1c1ccccc1 (stereo not drawn),17%,7.4µM*,5%,10µM*
SMILES,NS1 inh,Pf growth 48h,SARS PLpro yeast,Pf growth 96h
CCC(C(=O)OCC(=O)NC1CCS(=O)(=O)C1)c1ccccc1 (stereo not drawn),/,-16%,2%,2%
CC(C)c1nnc(NC(=O)CCC(=O)NC2CC2)s1,-4%,20%,-6%,-19%
CCCN(CCC)CCCNC(=O)c1ccc2c(c1)N(CC)C(=O)c1ccccc1S2=O (stereo not drawn),0%,?,0%,/
O=C1CC(NCCN2CCOCC2)C(=O)N1Cc1ccc(N2CCCC2=O)cc1 (stereo not drawn),-9%,5%,1%,4.1µM*
CCOc1ccccc1N1CCN(C(=S)NC(=O)C23CC4CC(CC(C4)C2)C3)CC1,1%,8.3µM*,14%,?
CC(NC(=O)C12CC3CC(C)(CC(C)(C3)C1)C2)c1ccncc1 (stereo not drawn),-12%,23%,1%,?
CCOC(=O)c1ccccc1NS(=O)(=O)c1ccc(OCC)cc1,-17%,/,-4%,9.3µM*
Cc1[nH]c2ccc3ccccc3c2c(=O)c1C/C=C/Cl,-13%,-36%,-12%,15µM*
CCCCCc1nc2c(c(=O)c3ccccc3n2C)c(=O)n1Cc1ccc(OC)cc1,0%,?,0%,?
O=C(NC1(C(F)(F)F)N=C2SCCN2C1=O)c1cccnc1 (stereo not drawn),21%,7%,-12%,?
O=C(CCCOc1ccc(Br)cc1)NNC(=O)c1ccncc1,/,-22%,2%,7%
Cc1cccc(SCC(=O)Nc2ccc3c(c2)OCCO3)c1,-46%,8%,1%,95%
COc1ccc(/C=C(/NC(=O)c2ccco2)C(=O)N2CCCCCC2)cc1OC,9%,3%,-1%,12µM*
CC(=O)Nc1ccc(S(=O)(=O)N2CCC(c3nc4ccc(C)cc4[nH]3)CC2)cc1,-18%,?,?,?
CC(C)(C)P(=O)(c1ccncc1)N1CCCC1 (stereo not drawn),-3%,?,-2%,0.74µM*
CS(=O)(=O)c1ccc(Cl)c(NC(=O)COC(=O)Cc2c[nH]c3ccccc23)c1,/,6%,1%,9%
Cc1ccccc1-n1c(=O)cc(NCC2CCCO2)[nH]c1=O (stereo not drawn),6%,-6%,19%,6.6µM*
CCN1C(=O)/C(=C\c2ccncc2)SC1=Nc1ccc(C)c(C)c1,5%,?,-38%,1.9µM*
COC(=O)c1ccccc1S(=O)(=O)N1CCC(NC(=O)c2ccccc2)CC1,9%,?,0%,-21%
O=C(NCCNCC(O)COc1ccc(O)cc1)N1CCOCC1 (stereo not drawn),0%,-15%,/,6.7µM*
COc1ccc(CCN2CC(C(=O)NCC(=O)Nc3ccc(F)c(F)c3)CC2=O)cc1OC (stereo not drawn),/,-19%,1%,?
CCCCNC(=O)c1ccc2c(c1)N(CC)C(=O)c1ccccc1S2(=O)=O,-15%,-20%,0%,1.5µM*
CC(C)n1c(SCC(=O)Nc2ccccc2)nc2c1c(=O)n(C)c(=O)n2C,1%,12µM*,4%,?
CCOC(=O)CC(=O)CSc1nc(-c2cccnc2)ccc1C#N,-24%,10µM*,-9%,/
Cc1ccc(N(CC(=O)NCCc2ccc(Cl)cc2)S(=O)(=O)c2c(C)noc2C)cc1,-6%,-5%,4%,2.3µM*
SMILES,NS1 inh,Pf growth 48h,SARS PLpro yeast,Pf growth 96h
COc1ccc(Nc2ccc(S(=O)(=O)N3CCCCC3)cc2[N+](=O)[O-])cc1,2%,-15%,5%,-25%
CCC(C)[C@H](NC(=O)[C@H](Cc1ccccc1)n1c(=O)[nH]c2ccccc2c1=O)C(=O)NCC1CCC(C(=O)O)CC1 (stereo partly drawn),5%,-17%,-2%,13µM*
CCc1cc2c(=O)c(-c3ccc4c(c3)OCCO4)coc2c(CN2CCCCC2C)c1O (stereo not drawn),6%,2.1µM*,2%,-4%
CCOc1ccccc1O[C@@H](c1ccccc1)[C@@H]1CNCCO1,/,?,/,13µM*
Nc1cc(-c2ccc(Br)cc2)nn1S(=O)(=O)c1ccccc1,3%,?,-6%,?
CC[C@]1(C(=O)OC)[C@H]2C(=O)N(C)C(=O)[C@H]2[C@H]2CN=C(SCc3ccc(C)cc3)N21,/,/,-2%,/

# Compound activity as filed in PubChem BioAssay.
